# About 83,000 compounds went through this panel and 20% of them were active in at least one assay; those are over-represented in the sample as a whole.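 Cell lines were cultured in 96-well plates, exposed to a single compound concentration, and assessed for percent growth 48 hours later.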 The source made the active and inactive calls.
# Test system: TK-10 renal
# Assay: NCI-60 one-dose screen, 48 h (100 = growth as untreated, 0 = no growth, -100 = all killed)
# Conditions: 10 µM
# Procedure: Growth inhibition of the TK-10 human tumor cell line is measured as a screen for anti-cancer activity. Cells are grown in 96 well plates and exposed to the test compound for 48 hours. Compounds are tested at a single concentration, which is 10^-5 M for most compounds. The reported endpoint is percent growth (GI% or GIPRCNT), where numbers from 0 - 100% represent growth inhibition, and numbers from -100% - 0 represent cell death. For example, a value of 40 represents 60% growth inhibition. A value of 0 means no net growth occurred over the course of the experiment. A value of -40 indicates 40% of cells at the beginning of the experiment died by the end of the experiment. A value of -100 means all cells are dead at the end of the experiment.
# NCI-60 Human Tumor Cell Lines Screen was performed using the standard one-dose NCI protocol, which is described in more detail at https://dtp.cancer.gov/discovery_development/nci-60/default.htm.
# Compounds with GIPRCNT values below 10 were considered active. Activity score was based on GIPRCNT using the following formula: […]
# Score is 0 for GIPRCNT values of 100 or above, 50 for GIPRCNT values of 0, and 100 for GIPRCNT values of -100.
row,Compound,growth
1,C=CCn1c(SCC(=O)Nc2ccc(C(=O)/C=C/c3cc(OC)c(OC)c(OC)c3)cc2)nnc1-c1cc(-c2ccc(Cl)cc2)nc2ccccc12,113% (inactive)
2,O=C(O)c1ccc(-n2cc(CNc3ccc(Oc4ccccc4)cc3)c(-c3ccccc3)n2)cc1,90.1% (inactive)
3,COc1ccc(/C=C/c2nnc(/C=C/c3ccc(OC)c(OC)c3)o2)cc1OC,45.5% (inactive)
4,Nc1cc(Br)c(-c2nn3c(CCC(=O)c4nc5ccccc5[nH]4)nnc3s2)c(Br)c1,117% (inactive)
5,C=CCn1c(SCC(=O)Nc2ccc(C(=O)/C=C/c3ccc(OC)cc3)cc2)nnc1-c1ccc(OC)c(OC)c1,110% (inactive)
6,O=C1/C(=C/c2ccc([N+](=O)[O-])s2)Oc2cc(Cl)ccc21,-26.8% (active)
7,CN(C)c1nc(N)c2nccnc2n1,104% (inactive)
8,CC(=O)OC1C=CC(OC(C)=O)O1 (stereo not given),102% (inactive)
9,O=S(=O)(O)c1ccc(Cl)cc1,88.2% (inactive)
10,COc1ccc(-c2nn(-c3cccc(Cl)c3)cc2-c2c(C#N)c(=O)n3[nH]c(-c4ccccc4)nc3c2C#N)cc1,123% (inactive)
11,O=[N+]([O-])c1cccc(/C=N/NC(=S)NC23CC4CC(CC(C4)C2)C3)c1,96.6% (inactive)
12,CCOC(=O)C1=CSC2=NC3=C(CCC/C3=C\c3cc(OC)c(OC)c(OC)c3)C(c3cc(OC)c(OC)c(OC)c3)N12 (stereo not given),84.7% (inactive)
13,CCOC(=O)c1cc(C(=O)c2cc(OC)c(OC)c(OC)c2)n2ncc3ccccc3c12,97.3% (inactive)
14,Nc1ccc(CC[C@H]2CCC/C=C/[C@@H]3C[C@H](O)C[C@H]3[C@H](O)/C=C/C(=O)O2)cc1,-53.8% (active)
15,CCCCCCCCCCCCCCCCCC[n+]1ccc2c(C)c3c(c(C)c2c1)c1cc(O)ccc1n3CC,17.8% (inactive)
16,O=C(Nc1ccc(OCc2nnc(-c3ccc(Cl)cc3)o2)c(F)c1)Nc1ccc(Cl)c(C(F)(F)F)c1,15.5% (inactive)
17,O=C(CCCSc1nc(-c2ccccc2)cc(-c2ccc(Cl)cc2)n1)NO,21.9% (inactive)
18,O=C(CSc1nccc(Nc2cccc3ccccc23)n1)c1ccc(Cl)cc1,112% (inactive)
19,CO[C@H]1CC(O[C@@H]2/C(C)=C/C[C@@H]3C[C@@H](C[C@]4(C=C[C@H](C)[C@@H](C5CCCCC5)O4)O3)OC(=O)[C@@H]3C=C(C)[C@@H](O)[C@H]4OC/C(=C\C=C\[C@@H]2C)[C@]43O)O[C@@H](C)C1O[C@H]1C[C@H](OC)[C@@H](O)[C@H](C)O1 (stereo not given in full),-85.5% (active)
20,O=C(CCCCC(=O)Oc1c(Cl)cc(Cl)cc1[N+](=O)[O-])Oc1c(Cl)cc(Cl)cc1[N+](=O)[O-],91.3% (inactive)

row,Compound,growth
1,CCN(CC)CCCC(C)Nc1c2ccc(Cl)cc2nc2ccc(OC)cc12 (stereo not given),23.9% (inactive)
2,O=C1C=C(Nc2cccc(Br)c2)c2ccccc2C1=O,89.8% (inactive)
3,COc1cccc(CNc2cccc3cn[nH]c23)c1O,92.4% (inactive)
4,CN1CCc2c(sc3nc4n(-c5ccc(Cl)cc5)cnn4c(=O)c23)C1,116% (inactive)
5,Clc1ccc(Cc2ccncc2)cc1,130% (inactive)
6,COc1cc(-c2csc(NC(=O)Nc3cc(C(F)(F)F)cc(C(F)(F)F)c3)n2)cc(OC)c1OC,9.24% (active)
7,O=C(Nc1cc([N+](=O)[O-])c2[nH]c(=O)c3ccccc3c2c1)C(F)(F)F,84% (inactive)
8,CCOC(=O)CN(c1sc(C)c(C)c1C(=O)OCC)S(=O)(=O)c1ccc(C)cc1,121% (inactive)
9,CCn1c(CSc2nc3ccccc3c(=O)n2CCc2ccccc2)n[nH]c1=S,98% (inactive)
10,O=C(Nc1ccc(OS(=O)(=O)c2ccccc2)cc1)C1CCCCC1,97.4% (inactive)
11,CCOC(=O)C1C(C(=O)OCC)C2C(=O)C3C(C(=O)OCC)C(C(=O)OCC)C3C(=O)C12 (stereo not given),112% (inactive)
12,Cc1ccc(C(=O)C2C(=O)C3CCC2C3)cc1 (stereo not given),111% (inactive)
13,O=C(O)Cc1ccc(O)c(O)c1,112% (inactive)
14,Cc1cc(O)ccc1C1=NN(c2ccc(S(C)(=O)=O)cc2)C(=O)CC1,105% (inactive)
15,Nc1cc(-c2ccncc2)c[nH]c1=O,99.9% (inactive)
16,O=C1Cc2cc(CCN3CCN(c4nsc5ccccc45)CC3)c(Cl)cc2N1,104% (inactive)
17,O=S(=O)(Oc1ccc(-c2ccc3sccc3c2)cc1)c1ccccc1,99.8% (inactive)
18,CNC(=O)c1cc(Oc2ccc3c(c2)sc2nc(-c4ccc(N)cc4)cn23)ccn1,57.4% (inactive)
19,CN1C(C(=O)Nc2ccccn2)=C(O)c2sc(Cl)cc2S1(=O)=O,104% (inactive)
20,COc1cccc(-c2nc3sccn3c2-c2cccc(S(C)(=O)=O)c2)c1,102% (inactive)
